This assay is described as follows: chemical genetic growth profiling, strain panel (AID 1159580).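 Further: tested at 20 µM; growth read once vehicle control cultures reached saturation at 30 °C; 1 = growth at the plate median or of vehicle wells.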 Conditions: S. cerevisiae deletion strains, growth OD.
Setting [1] is: locus YAL040C, strain CLN3, stronger effect = lower value.
The mark [2] stands for this setting: locus YCL061C, strain MRC1 (second series), stronger effect = lower value.
Setting [3] is: locus YDR363W, strain ESC2, stronger effect = lower value.
[4] abbreviates: locus YER002W, strain NOP16, stronger effect = lower value.
[5] abbreviates: locus YNL175C, strain NOP13, stronger effect = lower value.
The mark [6] stands for this setting: locus YNL197C, strain WHI3, stronger effect = lower value.
[7] abbreviates: locus YNL224C, strain SQS1, stronger effect = lower value.
Setting [8] is: locus YOR083W, strain WHI5 (second series), stronger effect = lower value.
Setting [9] is: locus YPL055C, strain LGE1, stronger effect = lower value.
The mark [10] stands for this setting: locus YPL241C, strain CIN2, stronger effect = lower value.
[11] abbreviates: locus YMR307W, strain GAS1, stronger effect = lower value.

Screen size: about 5,500 compounds; about 2,000 (36%) were called active. Roughly 18% stayed inconclusive and do not appear here. This is one part of the list. Unmarked numbers belong to inactive results. No stated cut-off is given here; in the data, active means normalized growth mostly below about 0.91 (no sharp cut-off); inconclusive means no clear call, values can overlap the other calls; inactive means mostly above about 0.92.

In the case of `N#Cc1c(-c2ccccc2)no[n+]1[O-]`, the normalized growth (locus YAL013W, strain DEP1, stronger effect = lower value) was 0.942; the normalized growth under setting [1] was 0.674 (active); the normalized growth under setting [2] is 0.995; the normalized growth under setting [3] was 1; the normalized growth under setting [4] was 0.85 (active); the normalized growth (locus YNL153C, strain GIM3, stronger effect = lower value) is 0.515 (active). Further, the normalized growth reads like this: under setting [5], 0.774 (active); under setting [6], 0.902; under setting [7], 0.926; under setting [8], 0.253 (active); under setting [9], 0.953; under setting [10], 1.
As to `Cc1ccc(O)c(N=Nc2ccccc2)n1`, the normalized growth was 0.96 under setting [1]; 0.934 (active) under setting [2]; 0.896 under setting [3]; 1.03 under setting [4]; 0.855 (active) (locus YJR075W, strain HOC1, stronger effect = lower value); 0.984 under setting [11]. For the same molecule, the normalized growth by setting is: under setting [5], 0.985; under setting [6], 0.977; under setting [7], 0.993; under setting [8], 0.738 (active); under setting [9], 0.425 (active).
Take `NC1CCN(c2cccc(Cl)n2)CC1`: the normalized growth was 1.01 under setting [1]; 1 under setting [2]; 1.01 (locus YDR150W, strain NUM1, stronger effect = lower value); 1.01 under setting [3]; 0.991 under setting [4]; 1.01 (locus YGR078C, strain PAC10, stronger effect = lower value). The normalized growth reads like this: under setting [11], 1.02; (locus YNL128W, strain TEP1, stronger effect = lower value) 1.01; under setting [5], 0.991; under setting [6], 1; under setting [7], 1.01; (locus YNL322C, strain KRE1, stronger effect = lower value) 0.984. Also, the normalized growth reads like this: under setting [8], 0.991; under setting [10], 1.

The record behind these values is PubChem BioAssay AID1159580 (chemical genetic matrix, 2015).
